The campaign covered roughly 1,200 compounds. About 480 (40%) were called active. Not shown: some 29% with an inconclusive outcome. The list shows a part of the results. Values without a mark were called inactive. Calls come from the whole dose curve; as a rule, active = well fitted inhibition curve with a large enough effect; inconclusive = small, poorly fitted or top-dose-only effect; inactive = no such curve, though single readings can be large or run the other way.
experiment: qHTS Assay to Find Inhibitors of Chronic Active B-Cell Receptor Signaling: Hit Validation in Primary Screen; conditions: ABC-DLBCL IkB-luc/CBR ratio luminescence, 4 h; series mostly up to 46.1 µM; activity change, negative = inhibition: at the top concentration; note: nearly all actives have a fitted effect of over 75% in size
Description: Diffuse large B-cell lymphoma (DLBCL) is the most common category of non-Hodgkin lymphoma, with ~20,000 new cases per year in the United States. DLBCL should be regarded as a collection of different neoplasms. Microarray gene expression analysis has defined two principal types of DLBCL, named for their similarity to normal B cell stages or activation states: a germinal center B-cell (GCB) type, and an activated B-cell (ABC) type. In ABC-DLBCL, a constitutive high-level activity of the NF-kappaB family of transcription factors has been observed (1) and NF-kappaB target genes are more highly expressed in ABC primary tumors than in GCB tumors. Functional studies have shown a constitutive high-level activity of the IkappaB (inhibitor of kappa-B) kinase (IKK) complex. […] Further analysis of DLBCL primary tumors for NF-kappaB target gene expression imply that although CARD11 is required for constitutive IKK activity in all ABC-DLBCL lines, mutations in CARD11 may be the root cause of IKK activation only in lines or tumors with such mutations. In other words, CARD11 mutations may explain NF-kappaB activation in only 10% of ABC-DLBCL cases. […] This process has been termed 'chronic active BCR signaling' (CABS). The goal of this screen is to find small-molecule inhibitors of the CABS pathway found in ABC-DLBCL lines using a cell-based assay that measures IkappaBalpa stability, which has already been extensively validated in the OCI-Ly3 line (PubChem AID:445; REF: 4). […] A cell-sensor assay for I-kappa-B-alpha stabilization has been developed. The assay uses green (CBG68) and red (CBR) emitting beetle luciferases [Chroma-GloTM developed by Promega Corp.] where the green luciferase is fused to IkappaBalpha and the red luciferase is present in its native state. Both luciferase genes are stably present in the TMD8 human ABC DLBCL cell line, but their expression is under the control of tetracycline-inducible promoters. Following the addition of doxycycline to induce expression of the luciferases, the green luminescence in control cultures rises only slowly because the CBG fusion partner IkappaBalpha is targeted by IKK activity for rapid degradation. In contrast, green luminescence rises rapidly in the presence of proteasome inhibitors or IKK inhibitors. The rise in red luminescence of CBR is not affected by proteasome or IKK inhibitors, and serves as normalization for cell number and nonspecific effects. Compounds were screened as a concentration-titration series that ranged from 46 uM to 3 nM. NIH Molecular Libraries Probe Production Network [MLPCN] NIH Chemical Genomics Center [NCGC] MLPCN Grant: R03 DA031086 PI Name: Dr. R. Eric Davis
Cells were seeded in 1536-well plates at 5000 cells/4uL in IMDM medium containing 0.5% FBS, w/o phenol red, 1% penicillin/streptomycin. Then, 23 nL of compounds or DMSO were delivered to each well using a pin tool. One uL 20ng/ml doxycycline was then dispensed into white solid 1536-well plates and the plates were incubated at 37C/5% C02 in a cell incubator for 4 hrs. Then 4 uL luminescent substrate mix (in-house prepared: 150 mM Tris-Cl, pH 7.6, 3 mM MgCl2, 1% Triton X-100, 5 mM DTT, 0.2 mM CoA, 0.15 mM ATP, 5 mM D-luciferin, final concentrations) was added to each well. The plate was incubated at r.t. for 10-15 min. The plates were measured on a ViewLux plate reader for green luminescence (540/20 nm filter) and red luminescence (618/8 nm filter). The green and red luminescent signals were corrected for red and green luminescence filter overlap using previously determined filter calibration constants (determined using the procedure outlined in the Promega Technical Manual; REF 4). The %Activity was determined from the ratio of corrected green/red luminescent values. MG132 were used as control. Green luminescent and ratio %Activity was determined by normalizing to the difference in signal between basal cells (0% Activity) and cells incubated with 10 uM of the proteasome inhibitor MG-132 (100% Activity). […]
% is set by controls: 0 for no effect and ±100 for the full control effect; potency is the fitted concentration of half-maximal effect.

Structure (SMILES)	Potency	activity change, negative = inhibition
CCN(CC)C(=S)NC(=O)c1ccc(F)cc1		-2.9%
COc1ccc2c(c1)sc1nc(-c3ccccc3)cn12	3.26 µM (active)	
NNC(=O)c1[nH]c2ccc(Br)cc2c1-c1ccccc1		3.52%
CCOC(=O)CSC1=C(C#N)C(c2ccc(C)o2)CC(=O)N1 (configuration not stated)	4.11 µM (active)	
Cc1ccc(S(=O)(=O)Nc2cccc(-c3ccc4nncn4n3)c2)cc1	16.4 µM (active)	
COc1cc(OC)cc(C(=O)N[C@H](C(=O)Nc2nc3ccccc3[nH]2)C(C)C)c1	1.84 µM (active)	
COc1cc(C(=O)N/N=C/C2CC=CCC2)cc(OC)c1OC (configuration not stated)		-7.05%
COc1ccc(C(=O)Nc2ccc(-n3nncc3-c3ccc(OC)c(OC)c3)cc2)cc1	2.06 µM (active)	
COc1ccc(CC2(CO)CCN(Cc3cccc4nccnc34)CC2)cc1		-8.35%
Cc1ccc(C2OCC3(CO)COC(c4ccc(C)cc4)N23)cc1 (configuration not stated)		-6.87%
Oc1ccc(NCc2cccc(OCc3ccccc3)c2)cc1		-5.22%
COc1cc(NC(=O)COC(=O)Cc2ccc(-c3ccccc3)cc2)cc(OC)c1		-9.19%
CCOc1cccc(/C=C/c2ccc3cccc(O)c3n2)c1OC		44.8%
COc1cc(C(=O)N/N=C/c2sccc2C)cc(OC)c1OC	1.46 µM (active)	
COc1ccc(NC(=O)CSc2nc(N)c(C(=O)Nc3ccc(N(C)C)cc3)s2)cc1		-13.4%
Cc1ccc(Sc2c(CO)c(-c3ccccc3)nn2C)cc1	5.17 µM (active)	

Structure (SMILES)	Potency	activity change, negative = inhibition
C[C@H]1C[C@@H]2[C@H]([C@@H](O)C[C@@]3(C)[C@H]2CC[C@]3(O)C(=O)CO)[C@@]2(C)C=CC(=O)C=C12		47.4%
COc1ccc(NC(=S)N/N=C/c2ccc(F)cc2)cc1OC		-3.66%
COC(=O)C1C(O)=C(C=Nc2cccc3ccccc23)C(=O)CC1(C)C (configuration not stated)	18.4 µM (active)	
CCC1=Nc2cc(C(=O)NCc3ccco3)ccc2Sc2ccccc21	20.6 µM (active)	
Cc1[nH]n(C(N)=S)c(=O)c1N=Nc1ccc([N+](=O)[O-])cc1Cl		65.2%
CCCCn1c(-c2csc(C(C)C)c2)n[nH]c1=S		-7.52%
O=C(CNC(=O)c1ccco1)N=Nc1c(O)n(CCc2ccccc2)c2ccccc12	5.8 µM (active)	
Cc1ccc2nc(SCC(=O)Nc3cc(C(F)(F)F)ccc3N3CCOCC3)[nH]c2c1	2.06 µM (active)	
CC1CCc2c(sc(NC(=O)CSc3nc(N)cc(=O)[nH]3)c2C(N)=O)C1 (configuration not stated)	10.3 µM (active)	
COc1ccc([C@H]2CC(=O)C=C(c3ccc(OC)cc3OC)C2)cc1	16.4 µM (active)	
CCOC(=O)N1CCN(S(=O)(=O)c2ccc(C(=O)Nc3ccc(F)cc3F)cc2)CC1	20.6 µM (active)	
Cc1onc(-c2ccccc2)c1C(=O)Nc1cc(C(F)(F)F)ccc1N1CCOCC1	20.6 µM (active)	
CCCCn1c(=O)c(F)cn(Cc2ccc(OC)c([N+](=O)[O-])c2)c1=O		28.8%
N=C1SCC(=O)N1c1ncc(Cc2cccc(Cl)c2)s1	20.6 µM (active)	
NCCNC(=O)Cc1cccc(NC(=O)Cc2ccc(Nc3ncnc4c3ncn4[C@@H]3O[C@H](CO)[C@@H](O)[C@H]3O)cc2)c1	1.46 µM (active)	
O=C(NN=C1CCCC1)c1[nH]c2ccc(Cl)cc2c1-c1ccccc1	13 µM (active)	

Reference: PubChem BioAssay AID651558 (National Center for Advancing Translational Sciences (NCATS), 2012)
